Laboratory results reported in the supplement of paper PMC12067926.

Tests used:
Test in all cases: relative growth (AUC of 72 h growth curve relative to DMSO control, dAUC) (ratio); higher = more growth (less inhibition), active = hit call of the paper
Conditions in all cases: 20 µM;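 active = growth AUC significantly below the DMSO wells by Dunnett test; inactive = the rest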
[1] = tested on: Aeromonas 1 (Aeromonas sp. AE235)
In short: (§1)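 Cultures grown to carrying capacity in Luria–Bertani medium, drawn from Icelandic stream sediment and Silwood Park soil isolates and whole sediment communities, were diluted 1:100 into 96-well plates with each chemical at 20 µM (1% DMSO) and read at A600 hourly for 72 h. The spline-integrated area under the growth curve, divided by the mean of the DMSO controls, is reported as relative growth (dAUC). Values are means of three biological replicates.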

[2] = tested on: Aeromonas 2 (Aeromonas sobria)
In short: as §1

[3] = tested on: Aeromonas 3 (Aeromonas popoffii)
In short: as §1

[4] = tested on: Argrobacterium 1 (Agrobacterium sp.)
In short: as §1

[5] = tested on: Arthrobacter 1 (Arthrobacter humicola)
In short: as §1

[6] = tested on: Arthrobacter 2 (Arthrobacter humicola)
In short: as §1

[7] = tested on: Arthrobacter 3 (Arthrobacter sp.)
In short: as §1

Community 4 = tested on: Community 4
In short: as §1

Community 6 = tested on: Community 6
In short: as §1

Community 7 = tested on: Community 7
In short: as §1

Community 8 = tested on: Community 8
In short: as §1

Community 9 = tested on: Community 9
In short: as §1

[8] = tested on: Flavobacterium 1 (Flavobacterium glaciei)
In short: as §1

[9] = tested on: Flavobacterium 2 (Flavobacterium succinicans)
In short: as §1

[10] = tested on: Hymenobacter 1 (Hymenobacter glaciei)
In short: as §1

[11] = tested on: Microbacterium 1 (Microbacterium arborescens)
In short: as §1

[12] = tested on: Neobacillus 1 (Neobacillus soli)
In short: as §1

[13] = tested on: Oryzobacter 1 (Oryzobacter terrae)
In short: as §1

[14] = tested on: Paenibacillus 1 (Paenibacillus castaneae)
In short: as §1

Measured: relative growth

COc1cccc(C(=O)NN(C(=O)c2cc(C)cc(C)c2)C(C)(C)C)c1C
inactive: [1] 0.951 | [2] 0.969 | [3] 0.979 | [4] 0.982 | [5] 0.98 | [6] 0.884 | [7] 1.02 | Community 4 0.822 | Community 6 0.89 | Community 7 1.12 | Community 8 1.03 | Community 9 0.893 | [8] 0.818 | [9] 0.92 | [10] 0.923 | [11] 0.977 | [12] 0.914 | [13] 1.06 | [14] 0.926

O=C(O)COc1ccc(Cl)cc1Cl
inactive: [1] 0.976 | [2] 0.999 | [3] 0.998 | [4] 0.944 | [5] 0.921 | [6] 0.958 | [7] 0.969 | Community 4 1.04 | Community 6 1.02 | Community 7 1.08 | Community 8 0.972 | Community 9 1.03 | [8] 0.966 | [9] 1.02 | [10] 1.07 | [11] 1.02 | [12] 1 | [13] 0.964 | [14] 1.01

CC(C)N(C)S(=O)(=O)NC(=O)c1cc(-n2c(=O)cc(C(F)(F)F)n(C)c2=O)c(F)cc1Cl
inactive: [1] 0.995 | [2] 1.02 | [3] 1.01 | [4] 1.03 | [5] 1.1 | [6] 1.01 | [7] 1.07 | Community 4 1.13 | Community 6 1.03 | Community 7 1.06 | Community 8 1.08 | Community 9 1.14 | [8] 1 | [9] 0.978 | [10] 1.04 | [11] 1 | [12] 0.98 | [13] 1.02 | [14] 0.99

COCC(=O)N(c1c(C)cccc1C)C(C)C(=O)OC (centres undefined)
inactive: [1] 1.03 | [2] 1.04 | [3] 1.04 | [4] 1.01 | [5] 0.944 | [6] 0.862 | [7] 0.994 | Community 4 1.05 | Community 6 1.03 | Community 7 1.08 | Community 8 0.993 | Community 9 1.09 | [8] 0.939 | [9] 0.99 | [10] 1.03 | [11] 1.02 | [12] 0.986 | [13] 1.01 | [14] 1.03

COP(=S)(OC)SCN1C(=O)c2ccccc2C1=O
inactive: [1] 1.02 | [2] 1.03 | [3] 1.01 | [4] 0.987 | [5] 0.962 | [6] 0.748 | [7] 1.09 | Community 4 1.02 | Community 6 1.03 | Community 7 1.04 | Community 8 1.02 | Community 9 1.04 | [8] 0.982 | [9] 0.975 | [10] 1.02 | [11] 0.992 | [12] 1.03 | [13] 0.954 | [14] 1.06

CS(=O)(=O)NC(=O)c1cc(Oc2ccc(C(F)(F)F)cc2Cl)ccc1[N+](=O)[O-]
inactive: [1] 1.02 | [2] 1.02 | [3] 1.03 | [4] 1.02 | [5] 0.905 | [6] 1.07 | [7] 1.05 | Community 4 1.02 | Community 6 1.03 | Community 7 1.04 | Community 8 1.05 | Community 9 1.07 | [8] 1.06 | [9] 1.02 | [10] 1.04 | [11] 1.03 | [12] 1.02 | [13] 0.957 | [14] 1.03

COc1ncc(F)c2nc(S(=O)(=O)Nc3c(F)cccc3F)nn12
inactive: [1] 1.06 | [2] 1.02 | [3] 1.07 | [4] 0.953 | [5] 1.03 | [6] 1.11 | [7] 1.03 | Community 4 1.05 | Community 6 1.05 | Community 7 0.948 | Community 8 1.04 | Community 9 1.11 | [8] 1.03 | [9] 1.06 | [10] 1.06 | [11] 1.03 | [12] 1.04 | [13] 1 | [14] 1.06

COP(N)(=O)SC (centres undefined)
inactive: [1] 0.996 | [2] 1 | [3] 0.972 | [4] 1.14 | [5] 0.92 | Community 4 0.808 | Community 7 1.34 | Community 8 0.924 | [9] 0.952 | [10] 1.01 | [11] 0.992 | [12] 0.856 | [13] 1.03
active: [6] 0.0085 | [7] 0.137 | Community 6 0.626 | Community 9 0.575 | [8] 0.117 | [14] 0.194

COc1cc(OC)nc(NC(=O)NS(=O)(=O)c2ncccc2C(=O)N(C)C)n1
inactive: [1] 1.06 | [2] 1.01 | [3] 1.03 | [4] 0.995 | [5] 0.976 | [6] 1.11 | [7] 1.05 | Community 4 1.08 | Community 6 1.06 | Community 7 1.02 | Community 8 1.07 | Community 9 1.08 | [8] 1.12 | [9] 1.08 | [10] 1.16 | [11] 1.04 | [12] 1.1 | [13] 0.98 | [14] 1.08

ClC1C(Cl)C(Cl)C(Cl)C(Cl)C1Cl (centres undefined)
inactive: [1] 1.02 | [2] 0.964 | [3] 0.994 | [4] 1 | [5] 1.04 | [6] 0.837 | [7] 0.909 | Community 4 0.976 | Community 6 0.931 | Community 7 1.03 | Community 8 0.993 | Community 9 0.963 | [8] 0.862 | [9] 0.932 | [10] 0.999 | [11] 1.01 | [12] 0.941 | [13] 1.13 | [14] 0.961

CCOC(=O)CC(SP(=S)(OC)OC)C(=O)OCC (centres undefined)
inactive: [1] 1.06 | [2] 0.992 | [3] 1.02 | [4] 1.01 | [5] 1.22 | [6] 1.05 | [7] 0.98 | Community 4 1.15 | Community 6 1.09 | Community 7 1.04 | Community 8 0.99 | Community 9 1.14 | [8] 1.02 | [9] 1.02 | [10] 1.02 | [11] 1 | [12] 1.06 | [13] 1.1 | [14] 1.02

CC(C)(C)[C@@H](O)[C@H](Oc1ccc(Cl)cc1)n1cncn1
inactive: [1] 1.02 | [2] 1.04 | [3] 1.03 | [4] 1.03 | [5] 1.15 | [6] 1.1 | [7] 1.02 | Community 4 1.14 | Community 6 1.12 | Community 7 0.988 | Community 8 1.02 | Community 9 1.09 | [8] 1.01 | [9] 1.02 | [10] 1.05 | [11] 0.963 | [12] 1.04 | [13] 1.02 | [14] 1.12

CCCN(CCC)C(=O)SCc1ccccc1
inactive: [1] 1.03 | [2] 1.02 | [3] 1 | [4] 1.04 | [5] 1.05 | [6] 0.932 | [7] 1.02 | Community 4 0.997 | Community 6 0.996 | Community 7 1.01 | Community 8 1.08 | Community 9 1.03 | [8] 0.979 | [9] 0.952 | [10] 1.15 | [11] 1.05 | [12] 1.02 | [13] 1.08 | [14] 1.01

C#CCN1C(=O)COc2cc(F)c(N3C(=O)C4=C(CCCC4)C3=O)cc21
inactive: [1] 0.987 | [2] 0.969 | [3] 0.982 | [4] 0.996 | [5] 1.03 | [6] 0.974 | [7] 0.979 | Community 4 0.951 | Community 6 0.959 | Community 7 1.07 | Community 8 1.01 | Community 9 0.923 | [8] 0.957 | [9] 0.977 | [10] 1.06 | [11] 1.04 | [12] 1.01 | [13] 1.04 | [14] 0.935

O=C(O)CNCP(=O)(O)O
inactive: [1] 0.998 | [2] 1 | [3] 1.03 | [4] 1.01 | [5] 0.952 | [6] 1.04 | [7] 1.04 | Community 4 1.03 | Community 6 1.07 | Community 7 1.06 | Community 8 1.04 | Community 9 1.04 | [8] 0.964 | [9] 1.02 | [10] 1.11 | [11] 1.05 | [12] 1.04 | [13] 1.02 | [14] 0.969

CC(C)NC(=O)N1CC(=O)N(c2cc(Cl)cc(Cl)c2)C1=O
inactive: [1] 0.998 | [2] 0.934 | [3] 1.01 | [4] 0.984 | [5] 1.06 | [6] 0.957 | [7] 0.841 | Community 4 0.925 | Community 6 0.969 | Community 7 1.07 | Community 8 0.959 | Community 9 0.94 | [8] 0.854 | [9] 0.973 | [10] 0.959 | [11] 0.984 | [12] 0.961 | [13] 1.02 | [14] 0.996
